Assay results as given in PubChem BioAssay.

How the values were obtained:
[1] = tested on: Human papillomavirus type 1a protein E7 (residues 44-93); experiment: HPV1a E7 fragment binders on microarrays, primary screen, biochemical, small-molecule microarray, residues 44-93, 635 nm fluorescence (AID 1108); details: small-molecule microarray binding, fluorescence 635 nm; higher = more signal;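 note: E7 fragment applied at 1 µg/mL in TBST for 1 h at 4 C; score combines spot fluorescence with its signal to noise ratio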
[2] = modulators of HCV replicon luciferase signal, primary screen, HCV replication inhibitor project, Huh7 cells, luciferase reporter (AID 1109); details: 48 h, higher = more signal;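 note: huh7 hepatoma cells harbouring a luciferase neomycin HCV replicon reporter; luciferase luminescence as measure of HCV replicon replication; test concentration not given here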
[3] = target: Left-right determination factor 2 (Homo sapiens) (UniProt O00292); experiment: LEFTY2 binders on small-molecule microarrays, primary screen, biochemical, small-molecule microarray, 635 nm fluorescence scan (AID 1110); details: LEFTY2 binding, higher = more signal
[4] = target: Calmodulin-1 (Homo sapiens) (UniProt P0DP23); experiment: CALM1 binders on microarrays, EGTA buffer, profiling panel, biochemical, small-molecule microarray, Cy5-labelled CALM1 (AID 1111); details: Cy5-CALM1 binding fluorescence, higher = more signal;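 note: labelled calmodulin applied in Tris saline Tween buffer holding calcium plus EGTA and DTT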
[5] = target: Calmodulin-1 (Homo sapiens) (UniProt P0DP23); experiment: calcium-bound CALM1 binders on microarrays, profiling panel, artefact control for SMM control-protein annotation, biochemical, small-molecule microarray, Cy5-labelled CALM1, plus calcium (AID 1112); details: Cy5-CALM1 binding fluorescence, higher = more signal;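 note: score merges spot fluorescence with signal to noise from triplicate slides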
[6] = small-molecule microarray binders of probe aWnt5a, primary screen, biochemical, biotinylated probe, 635/667 nm fluorescence (AID 1113); details: higher = more signal;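 note: score merges 667 nm fluorescence intensity with signal-to-noise per printed feature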
[7] = small-molecule microarray binders of probe aShh, primary screen, biochemical, biotinylated probe, 635/667 nm fluorescence (AID 1114); details: higher = more signal;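 note: probe is biotin-labelled aShh protein from a stem cell growth factor screen; measures binding of labelled protein to compounds printed on the slide; score merges feature fluorescence at 667 nm with signal-to-noise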
[8] = small-molecule microarray binders of probe aNog, primary screen, biochemical, biotinylated probe, 635/667 nm fluorescence (AID 1115); details: higher = more signal;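 note: probe is biotinylated aNog protein used at 0.15 µg/mL for 1 h at 4 C; z-score combines 667 nm fluorescence of each spot with its signal to noise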
[9] = target: Torsin-1A-interacting protein 1 (Homo sapiens) (UniProt Q5JTV8); experiment: LAP1 binders from COS7 cell lysate, primary screen, small-molecule microarray, 635/667 nm fluorescence (AID 1116); details: COS7-hLAP1 lysate binding, 635 nm fluorescence, higher = more signal
[10] = target: Alpha-bungarotoxin (Bungarus multicinctus) (UniProt P60615); experiment: alpha-bungarotoxin binders on microarray, profiling panel, artefact control for SMM control protein annotation, biochemical, small-molecule microarray, Alexa647 label, 635/667 nm fluorescence (AID 1117); details: alpha-BTX-A647 binding fluorescence, higher = more signal
Sequence of Alpha-bungarotoxin (Bungarus multicinctus) (P60615 whole entry, looked up): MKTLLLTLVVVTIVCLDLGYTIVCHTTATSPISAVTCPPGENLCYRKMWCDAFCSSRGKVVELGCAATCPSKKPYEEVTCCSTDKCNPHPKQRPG

Sequence of Torsin-1A-interacting protein 1 (Homo sapiens) (Q5JTV8 whole entry, looked up): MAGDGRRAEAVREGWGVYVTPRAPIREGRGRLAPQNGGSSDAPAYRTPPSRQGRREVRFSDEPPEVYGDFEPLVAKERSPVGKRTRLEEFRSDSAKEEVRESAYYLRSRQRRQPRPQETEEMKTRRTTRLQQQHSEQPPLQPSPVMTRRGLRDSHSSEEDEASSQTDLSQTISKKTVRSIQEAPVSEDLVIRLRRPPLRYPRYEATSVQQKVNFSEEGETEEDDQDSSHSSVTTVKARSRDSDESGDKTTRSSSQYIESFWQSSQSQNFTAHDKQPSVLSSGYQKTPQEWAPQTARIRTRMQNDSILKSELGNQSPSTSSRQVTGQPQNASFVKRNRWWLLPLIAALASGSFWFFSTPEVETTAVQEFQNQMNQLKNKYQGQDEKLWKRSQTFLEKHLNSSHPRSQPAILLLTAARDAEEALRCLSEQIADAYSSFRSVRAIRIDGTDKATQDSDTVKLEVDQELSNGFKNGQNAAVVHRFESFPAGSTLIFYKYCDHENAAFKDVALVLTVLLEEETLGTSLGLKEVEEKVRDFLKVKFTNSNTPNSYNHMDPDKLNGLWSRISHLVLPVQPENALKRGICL
Sequence of Left-right determination factor 2 (Homo sapiens) (O00292 whole entry, looked up): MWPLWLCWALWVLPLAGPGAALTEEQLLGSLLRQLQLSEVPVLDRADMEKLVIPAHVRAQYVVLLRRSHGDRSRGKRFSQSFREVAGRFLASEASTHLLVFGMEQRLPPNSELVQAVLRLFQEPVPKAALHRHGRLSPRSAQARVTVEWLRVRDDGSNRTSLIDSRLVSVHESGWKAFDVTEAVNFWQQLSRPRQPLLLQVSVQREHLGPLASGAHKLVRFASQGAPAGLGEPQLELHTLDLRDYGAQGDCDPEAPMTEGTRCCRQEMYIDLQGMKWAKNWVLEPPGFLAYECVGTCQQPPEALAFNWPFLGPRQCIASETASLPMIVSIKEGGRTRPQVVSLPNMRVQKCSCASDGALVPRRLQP

| SMILES | composite z-score [1] | z-score [2] | composite z-score [3] | composite z-score [4] | composite z-score [5] | composite z-score [6] | composite z-score [7] | composite z-score [8] | composite z-score [9] | composite z-score [10] |
| --- | --- | --- | --- | --- | --- | --- | --- | --- | --- | --- |
| COC(=O)[C@@]1(Cc2ccc(F)cc2)[C@H]2c3cc(C(=O)N(C)C)n(Cc4ccc(C)o4)c3C[C@H]2CN1C(=O)c1ccccc1 | -0.0043 | -0.8 | -1.14 | 1.81 | -0.969 | 0.749 | 1.85 | 3.48 | 5.2 | -1.73 |
| CN(C)CCCC[C@@H]1NC(=O)[C@H]2C[C@@H](C(=O)NCCCCCN)[C@@H](c3cccc(OCCO)c3)N2C1=O | 0.474 | 0.0761 | 0.669 | 2.22 | 1.51 | 0.233 | 0.351 | 0.863 | 2.53 | 1.44 |
| C#CCN1[C@@H](Cc2ccc(O)cc2)C(=O)O[C@H](Cc2ccccc2)[C@@H]1/C=C/C1CC1 | -0.513 | -3.22 | 0.207 | -0.458 | -0.587 | -0.18 | 0.163 | -0.113 | -0.188 | 0.0577 |
| CCCCN1CC=CC23O[C@@H]4C=CCOC(=O)[C@@H]4[C@H]2C(=O)N(CCCCCCO)[C@@H]3C1=O (stereo not given in full) | -0.477 | -0.672 | -1.18 | -1.01 | 0.224 | -0.203 | -0.138 | 0.193 | 1.41 | -1.35 |
| COC(=O)c1c(CC[C@@H](CO)NC(=O)N[C@@H](Cc2ccccc2)Cn2cc(-c3ccccn3)nn2)oc(C(=O)N2CCOCC2)c1C(=O)OC | -0.593 | 0.209 | 0.0348 | -0.194 | 0.0715 | -0.204 | 0.0796 | 0.151 | 0.167 | 0.0762 |
| COC(=O)c1c(CC[C@@H](CO)NC(=O)N[C@H](Cc2ccccc2)Cn2cc(-c3ccccn3)nn2)oc(C(C)=O)c1C(=O)OC | 0.538 | -0.563 | -0.0385 | 0.475 | -0.556 | -0.124 | -0.304 | -0.158 | 1.79 | 1.08 |
| O=C1C2C=CC(C(O)c3cc(C(F)(F)F)cc(C(F)(F)F)c3)N(Nc3ccccc3)C2C(=O)N1c1ccccc1 (stereo not given) | 1.44 | -0.761 | -0.457 | 0.925 | 0.388 | -0.0425 | -0.358 | 0.341 | 1.07 | 0.63 |
| COc1cc2c(cc1O)C(c1cccs1)N(Cc1cccc(OC(F)(F)F)c1)CC2 (stereo not given) | 1.14 | -1.75 | 0.0446 | 0.0759 | -0.194 | -0.0545 | -0.0709 | 0.0953 | 0.0117 | 0.422 |
| CO[C@H]1O[C@H](CO)[C@@H](OC(=O)Nc2ccccc2-c2ccccc2)[C@H](OC(=O)Nc2ccccc2-c2ccccc2)[C@@H]1OC(=O)Nc1ccccc1-c1ccccc1 | 0.538 | -1.77 | 0.292 | 1.74 | 0.459 | -0.0196 | -0.0769 | 0.799 | 0.146 | 0.818 |
| CO[C@H]1O[C@H](CO)[C@@H](OC(=O)Nc2cccc(F)c2)[C@H](OC(=O)Nc2ccccc2)[C@H]1OC(=O)Nc1ccccc1 | 1.52 | -3.16 | 0.238 | 0.183 | -0.467 | -0.0222 | 0.536 | 0.919 | 1.29 | 1.53 |
| COCCCNC(=O)[C@@]1(CCS(=O)(=O)c2ccccc2)N=C(c2ccc(OCCCO)cc2)O[C@H]1c1ccccc1N=[N+]=[N-] | 1.48 | -1.6 | 0.169 | 1.55 | 0.001 | 0.127 | 0.204 | 1.36 | 2.24 | 1.67 |
| COc1ccc([Si](C)(C)[C@H]2[C@H](CC(=O)N3CCC[C@H]3CO)O[C@@]3(C(=O)N(Cc4cccc(N5CCOC5=O)c4)c4ccccc43)[C@@H]2C)cc1 | 1.23 | -2.44 | 1.05 | -0.133 | -0.834 | -0.124 | -0.0553 | 0.0258 | 0.368 | 1.58 |
